The source made the active and inactive calls. How the source made its calls: active means hit-call score of the fitted dose curve at least 0.9, where 1 is the maximum; inactive means score below 0.9.
How the values were obtained:
Conditions in all cases: mRNA level, 48 h; actives raise or lower the signal
[1] = read-out: ABC Transporter (ABCC2), ABCC2 (gene 1244); assay: LTEA_HepaRG_ABCC2: Life Technologies and Expression Analysis (LTEA) Assay for ABC Transporter (ABCC2) using HepaRG (AID 2283464)
Outline: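 qRT-PCR (TaqMan, Fluidigm array) read-out of ABCC2 mRNA, normalized to three housekeeping genes. Differentiated HepaRG cells were treated 48 h in serum-free induction medium with 8-point half-log series from 100 uM in 0.5% DMSO; curves fitted bidirectionally relative to DMSO.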

[2] = read-out: Broad substrate specificity ATP-binding cassette transporter ABCG2 (Homo sapiens) (UniProt Q9UNQ0); assay: LTEA_HepaRG_ABCG2: Life Technologies and Expression Analysis (LTEA) Assay for ABC Transporter (ABCG2) using HepaRG (AID 2283465)
Outline: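 Read-out is ABCG2 mRNA induction or loss quantified by qRT-PCR after 48 h chemical treatment of human HepaRG cells, normalized to three housekeeping genes. Concentrations reached 100 uM top in half-log steps; fitting was bidirectional against 0.5% DMSO.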

[3] = read-out: ATP-citrate lyase (ACLY), ACLY (gene 47); assay: LTEA_HepaRG_ACLY: Life Technologies and Expression Analysis (LTEA) Assay for ATP-citrate lyase (ACLY) using HepaRG (AID 2283466)
Outline: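 HepaRG, 48 h exposure, 8-pt half-log dilutions (top 100 uM), 0.5% DMSO. Readout: ACLY mRNA, TaqMan qRT-PCR, housekeeping-normalized (ACTB/GAPDH/POLR2A). Bidirectional curve fit vs DMSO.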

[4] = read-out: Peroxisomal acyl-coenzyme A oxidase 1 (ACOX1) gene, ACOX1 (gene 51); assay: LTEA_HepaRG_ACOX1: Life Technologies and Expression Analysis (LTEA) Assay for Peroxisomal acyl-coenzyme A oxidase 1 (ACOX1) gene using HepaRG (AID 2283467)
Outline: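 Measured by qRT-PCR against three housekeeping genes: ACOX1 transcript change in human HepaRG cells after 48 h dosing. Concentrations ran up to 100 uM in half-log steps. Curves were fitted bidirectionally relative to 0.5% DMSO.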

[5] = read-out: Alkaline Phosphatase, Placental (ALPP) gene, ALPP (gene 250); assay: LTEA_HepaRG_ALPP: Life Technologies and Expression Analysis (LTEA) Assay for Alkaline Phosphatase, Placental (ALPP) gene using HepaRG (AID 2283468)
Outline: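 qRT-PCR readout of ALPP mRNA (Fluidigm TaqMan), normalized to ACTB/GAPDH/POLR2A, after 48 h chemical exposure of HepaRG cells; 8-point half-log series, top 100 uM, 0.5% DMSO vehicle. Bidirectional curve fit versus DMSO baseline.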

[6] = read-out: Bcl-2 (BAD) gene, BAD (gene 572); assay: LTEA_HepaRG_BAD: Life Technologies and Expression Analysis (LTEA) Assay for Bcl-2 (BAD) gene using HepaRG (AID 2283469)
Outline: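 BAD transcript change, measured by qRT-PCR against three housekeeping genes and fitted in both directions relative to 0.5% DMSO, after 48 h chemical treatment of human HepaRG liver cells at concentrations up to 100 uM.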

[7] = read-out: Bcl-2 (BAX) gene, BAX (gene 581); assay: LTEA_HepaRG_BAX: Life Technologies and Expression Analysis (LTEA) Assay for Bcl-2 (BAX) gene using HepaRG (AID 2283470)
Outline: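 Differentiated human HepaRG cells, plated 48 h then switched to serum-free induction medium, were exposed 48 h to 8 half-log concentrations up to 100 uM in 0.5% DMSO; BAX mRNA measured by qRT-PCR, normalized to ACTB, GAPDH, POLR2A.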

[8] = read-out: adenosine kinase (ADK) gene, ADK (gene 132); assay: LTEA_HepaRG_ADK: Life Technologies and Expression Analysis (LTEA) Assay for adenosine kinase (ADK) gene using HepaRG (AID 2283471)
Outline: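 Read-out is ADK transcript level measured by qRT-PCR and normalised to three housekeeping genes. Cells are human HepaRG, dosed for 48 h at up to 100 uM in 0.5% DMSO. Gain or loss of signal is fitted against DMSO controls.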

[9] = read-out: Alpha-fetoprotein (AFP) gene, AFP (gene 174); assay: LTEA_HepaRG_AFP: Life Technologies and Expression Analysis (LTEA) Assay for Alpha-fetoprotein (AFP) gene using HepaRG (AID 2283472)
Outline: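 Human HepaRG cells plated 48 h, then switched to serum-free induction medium and exposed in duplicate for 48 h to 8-point half-log series from 100 uM in 0.5% DMSO. AFP mRNA by qRT-PCR, normalized to ACTB, GAPDH, POLR2A; bidirectional fit versus DMSO.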

[10] = read-out: BCL2L11 (gene 10018); assay: LTEA_HepaRG_BCL2L11: Life Technologies and Expression Analysis (LTEA) Assay for Bcl-2 (BCL2L11) gene using HepaRG (AID 2283473)
Outline: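 HepaRG, 48 h exposure, 8-pt half-log series from 100 uM in 0.5% DMSO, duplicates; qRT-PCR (Fluidigm TaqMan) for BCL2L11, housekeeping-normalized; bidirectional curve fit relative to DMSO baseline.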

[11] = read-out: Apolipoprotein A-V (APOA5) gene, APOA5 (gene 116519); assay: LTEA_HepaRG_APOA5: Life Technologies and Expression Analysis (LTEA) Assay for Apolipoprotein A-V (APOA5) gene using HepaRG (AID 2283474)
Outline: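 HepaRG, 48 h chemical exposure in serum-free induction medium, 8-pt half-log series (top 100 uM), 0.5% DMSO vehicle, duplicates. Readout: APOA5 mRNA by qRT-PCR, housekeeping-normalized; bidirectional fit vs DMSO baseline.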

[12] = read-out: Bcl-2 (BID) gene, BID (gene 637); assay: LTEA_HepaRG_BID: Life Technologies and Expression Analysis (LTEA) Assay for Bcl-2 (BID) gene using HepaRG (AID 2283476)
Outline: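 Differentiated HepaRG cells in serum-free induction medium were exposed in duplicate for 48 h to eight half-log concentrations up to 100 uM in 0.5% DMSO. BID mRNA was quantified by qRT-PCR, normalized to ACTB, GAPDH and POLR2A.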

[13] = read-out: Caspase-3 (Homo sapiens) (UniProt P42574); assay: LTEA_HepaRG_CASP3: Life Technologies and Expression Analysis (LTEA) Assay for cysteine-aspartic acid protease (CASP3) using HepaRG (AID 2283477)
Outline: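 HepaRG, 48 h exposure, 8 conc. (top 100 uM, half-log steps, duplicate), 0.5% DMSO vehicle; qRT-PCR of CASP3 transcript, housekeeping-normalised (ACTB/GAPDH/POLR2A); bidirectional curve fit vs DMSO baseline.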

[14] = read-out: Cytochrome P450 (CYP24A1), CYP24A1 (gene 1591); assay: LTEA_HepaRG_CYP24A1: Life Technologies and Expression Analysis (LTEA) Assay for Cytochrome P450 (CYP24A1) using HepaRG (AID 2283478)
Outline: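 qRT-PCR read-out: CYP24A1 transcript levels normalized to three housekeeping genes, bidirectional curve fits against 0.5% DMSO baseline. Human HepaRG cells treated 48 h with chemicals at eight concentrations from 100 uM in half-log steps.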

[15] = read-out: Cytochrome P450 (CYP1A2), CYP1A2 (gene 1544); assay: LTEA_HepaRG_CYP1A2: Life Technologies and Expression Analysis (LTEA) Assay for Cytochrome P450 (CYP1A2) using HepaRG (AID 2283479)
Outline: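 HepaRG, 48 h exposure, top 100 uM, half-log 8-pt, 0.5% DMSO vehicle, duplicates. Readout: TaqMan qRT-PCR of CYP1A2 mRNA, housekeeping-normalized (ACTB/GAPDH/POLR2A). Gain/loss fit relative to DMSO baseline.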

[16] = read-out: cysteine-aspartic acid protease (CASP8), CASP8 (gene 841); assay: LTEA_HepaRG_CASP8: Life Technologies and Expression Analysis (LTEA) Assay for cysteine-aspartic acid protease (CASP8) using HepaRG (AID 2283480)
Outline: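 HepaRG, 48 h exposure, duplicate wells; 8 conc, half-log from 100 uM, 0.5% DMSO. Serum-free induction medium. CASP8 mRNA by TaqMan qRT-PCR, norm. ACTB/GAPDH/POLR2A; gain/loss fitted vs DMSO.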

[17] = read-out: Cytochrome P450 (CYP2B6), CYP2B6 (gene 1555); assay: LTEA_HepaRG_CYP2B6: Life Technologies and Expression Analysis (LTEA) Assay for Cytochrome P450 (CYP2B6) using HepaRG (AID 2283481)
Outline: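 Read-out is CYP2B6 mRNA by TaqMan qRT-PCR, normalized to three housekeeping genes and fitted bidirectionally against 0.5% DMSO baseline. Human HepaRG cells received test chemicals for 48 h, top concentration 100 uM, half-log dilutions.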

[18] = read-out: Cytochrome P450 2C19 (Homo sapiens) (UniProt P33261); assay: LTEA_HepaRG_CYP2C19: Life Technologies and Expression Analysis (LTEA) Assay for CYP2C19 using HepaRG (AID 2283482)
Outline: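 HepaRG, 48 h chemical exposure, 8-pt half-log series from 100 uM in 0.5% DMSO, duplicates. Readout: CYP2C19 mRNA by TaqMan qRT-PCR, housekeeping-normalized. Bidirectional fit vs DMSO baseline; phenobarbital 1mM as induction control.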

[19] = read-out: CYP2C8 (gene 1558); assay: LTEA_HepaRG_CYP2C8: Life Technologies and Expression Analysis (LTEA) Assay for CYP2C8 using HepaRG (AID 2283483)
Outline: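 CYP2C8 mRNA induction or loss, by qRT-PCR normalized to ACTB/GAPDH/POLR2A, is read in HepaRG cells after 48 h treatment. Concentrations run from 100 uM down in half-log dilutions, with 0.5% DMSO as vehicle and baseline.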

Measured: AC50

Caspase-3 (Homo sapiens), sequence (P42574 whole entry, looked up): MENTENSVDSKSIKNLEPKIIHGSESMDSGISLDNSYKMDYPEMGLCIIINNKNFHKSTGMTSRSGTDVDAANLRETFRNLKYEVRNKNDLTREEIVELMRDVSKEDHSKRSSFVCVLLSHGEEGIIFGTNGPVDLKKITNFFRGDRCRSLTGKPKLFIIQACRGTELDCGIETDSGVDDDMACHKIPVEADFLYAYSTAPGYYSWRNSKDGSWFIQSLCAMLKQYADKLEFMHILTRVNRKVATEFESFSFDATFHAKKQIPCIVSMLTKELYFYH
Broad substrate specificity ATP-binding cassette transporter ABCG2 (Homo sapiens), sequence (Q9UNQ0 whole entry, looked up): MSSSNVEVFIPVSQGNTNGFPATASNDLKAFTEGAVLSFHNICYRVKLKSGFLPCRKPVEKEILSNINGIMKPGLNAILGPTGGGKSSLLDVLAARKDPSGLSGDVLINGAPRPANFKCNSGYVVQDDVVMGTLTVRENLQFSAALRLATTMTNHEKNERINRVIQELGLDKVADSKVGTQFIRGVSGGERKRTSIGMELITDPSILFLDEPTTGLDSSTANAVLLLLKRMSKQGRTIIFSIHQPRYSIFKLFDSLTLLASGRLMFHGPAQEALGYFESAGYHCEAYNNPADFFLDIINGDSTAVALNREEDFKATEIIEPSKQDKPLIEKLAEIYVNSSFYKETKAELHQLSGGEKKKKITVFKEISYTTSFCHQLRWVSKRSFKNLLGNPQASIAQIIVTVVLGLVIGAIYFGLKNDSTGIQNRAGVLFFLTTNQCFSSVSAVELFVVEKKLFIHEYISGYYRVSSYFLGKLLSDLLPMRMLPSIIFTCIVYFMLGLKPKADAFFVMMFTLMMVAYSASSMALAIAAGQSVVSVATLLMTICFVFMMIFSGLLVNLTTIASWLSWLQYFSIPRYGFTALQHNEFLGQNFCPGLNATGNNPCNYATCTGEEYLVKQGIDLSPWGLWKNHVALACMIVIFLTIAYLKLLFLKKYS
Cytochrome P450 2C19 (Homo sapiens), sequence (P33261 whole entry, looked up): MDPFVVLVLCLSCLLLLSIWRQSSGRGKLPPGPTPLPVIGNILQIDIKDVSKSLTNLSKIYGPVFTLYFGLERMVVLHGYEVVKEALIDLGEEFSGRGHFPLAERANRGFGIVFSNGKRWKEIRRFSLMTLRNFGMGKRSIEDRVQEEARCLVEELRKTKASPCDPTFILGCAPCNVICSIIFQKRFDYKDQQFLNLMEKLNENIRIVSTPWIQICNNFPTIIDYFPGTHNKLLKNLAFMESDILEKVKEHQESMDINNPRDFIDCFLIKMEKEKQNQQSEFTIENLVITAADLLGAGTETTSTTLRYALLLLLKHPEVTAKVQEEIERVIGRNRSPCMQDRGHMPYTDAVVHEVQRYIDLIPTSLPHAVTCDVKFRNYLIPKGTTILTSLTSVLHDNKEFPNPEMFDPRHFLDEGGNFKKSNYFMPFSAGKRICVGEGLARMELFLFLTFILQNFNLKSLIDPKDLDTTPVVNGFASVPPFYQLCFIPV

CC(=O)c1ccccc1
inactive: all assays above

CC(C)CC(C)O (configuration not stated)
active: [15] 50 µM
not listed: [18]
inactive: all other assays above

O=S(=O)(O)c1ccc(N=Nc2c(O)ccc3cc(S(=O)(=O)O)ccc23)cc1
active: [15] 50 µM | [17] 22.9 µM
not listed: [18]
inactive: all other assays above

NC(=O)N1c2ccccc2C=Cc2ccccc21
active: [1] 37.8 µM | [17] 5.83 µM
not listed: [18]
inactive: all other assays above

O=C(O)c1ccc2c(c1)nc(C(=O)NC1CCN(C3CC3)CC1)n2Cc1cc(-c2ccc(Cl)s2)on1
not listed: [18]
inactive: all other assays above

CCCCCCCC/C=C\CCCCCCCC(=O)OC[C@@H](O)[C@H]1OC[C@H](O)[C@H]1O
not listed: [18]
inactive: all other assays above

CC(C)C(=O)Nc1ccc([N+](=O)[O-])c(C(F)(F)F)c1
active: [1] 34.3 µM | [3] 17.6 µM | [4] 72.4 µM | [5] 50 µM | [7] 50 µM | [9] 58.5 µM | [11] 65.9 µM | [15] 14.9 µM | [17] 63.2 µM | [19] 15.8 µM
inactive: [2] | [6] | [8] | [10] | [12] | [13] | [14] | [16]
